MITF inh = blocks MITF activity; TRPM1 promoter luciferase, luminescence, 24 h; inhibition, % (test concentration not listed); 37,000 compounds, 0.28% hits; in the data active = inhibition above about 85%;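 also: human melanocyte line stably carrying TRPM1 promoter luciferase reporter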
PD-1 reversal = activators reversing PD-1 mediated T-cell inhibition | 29,000 tested, under 10 active | activation, % (no concentration beside the values) | primary human CD4 T cells, PD-L1 beads, CellTiter-Glo 96 h; call rule not given here;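 also: 0% = median vehicle wells and 100% = positive control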
YB-1 expression = YB-1 expression inhibition; U2OS, qRT-PCR YB-1 vs CDIP delta delta Cp, 16 h; hits give high values; zero = DMSO, each unit about twofold; delta delta Cp (YB-1 minus CDIP) (test concentration not listed); 30,000 compounds, 0.37% hits; AID 434959;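 active = delta delta Cp rounded down to an integer at or above 3, about 3 SD of DMSO wells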;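 also: higher means less YB-1 transcript or more CDIP transcript relative to DMSO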
NOMO-1 viab = STK33 inhibitor candidate reducing NOMO-1 cell viability; NOMO-1 AML viability, CellTiter-Glo luminescence, 72 h; inhibition, % (test concentration not listed); 37,000 compounds, 7.5% hits; in the data active = inhibition above about 80%
U2OS ROS induce = cancer cell ROS induction; U2OS ROS induction, H2DCF-DA fluorescence; ROS induction (% of piperlongumine), % at 10 µM; 46,000 compounds, 2% hits; AID 624156; in the data active = ROS induction above about 79%, passing the limit was not always enough;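 also: 0% = DMSO vehicle median and 100% = reference compound median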
* = called active by the depositor; ? = inconclusive; . = not tested or not shown. Many of the other results were omitted from the sample, so hits are more common in it than they were.

SMILES	MITF inh	PD-1 reversal	YB-1 expression	NOMO-1 viab	U2OS ROS induce
CCOC(=O)c1cnc2ccc(OCC)cc2c1N(C)Cc1ccccc1	30	-3	-0.19	96*	139*
C[N+]1(C)CCCC(OC(=O)C(O)(c2ccccc2)c2ccccc2)C1 (configuration not stated)	-4	5	8.9*	8	-11
Cc1ccc(-n2sc3ccccc3c2=O)cc1	34	-6	-0.29	141*	-14
CC(C)OC(=O)c1cc(N)c2c(-c3ccc(F)cc3)c(-c3cccs3)sc2n1	-9	-7	-0.18	43	20
COC(=O)c1ccccc1NC(=O)COc1ccc(C)cc1C	25	-1	.	2	-1
Cc1cc(C)c(CN(C)C)c(O)c1	-17	0	-0.069	15	-8
COC(=O)COc1ccc(NC(=O)c2ccc([N+](=O)[O-])c(C)c2)cc1	-2	.	.	118*	.
CCOC(=O)c1cnc(S/C=C/C(=O)c2ccc(Cl)cc2)nc1N	-9	-3	-0.54	117*	0
Cc1c(-n2c(/C=C\c3ccc([N+](=O)[O-])o3)nc3ccccc3c2=O)c(=O)n(-c2ccccc2)n1C	43	.	.	115*	.
CC(N=Cc1c(O)ccc2ccccc12)C12CC3CC(CC(C3)C1)C2 (configuration not stated)	16	1	-0.3	101*	67
COc1ccc(NC(=O)Nc2ccc3c(c2)C(=O)N([C@H](C)CO)C[C@H](C)[C@H](CN(C)Cc2ccc(Cl)c(Cl)c2)O3)cc1	28	-1	0.64	109*	27
O=C(NCCCN1CCOCC1)C(=O)NC1CC1	-11	0	.	19	-2
C[C@H]1CN([C@@H](C)CO)C(=O)Cc2cc(NC(=O)Nc3ccc(C(F)(F)F)cc3)ccc2O[C@@H]1CN(C)S(=O)(=O)c1ccc(F)cc1	37	.	-0.47	69	-6
COc1ccc(CN(C)C[C@@H]2Oc3ccc(NC(=O)Nc4ccc(C(F)(F)F)cc4)cc3C(=O)N([C@@H](C)CO)C[C@@H]2C)cc1	-5	1	0.073	100*	-1
CC12CC3CC(C1)CC(NC(=O)c1ccc(Cl)cc1Cl)(C3)C2	34	-1	-0.09	115*	32
CCOC(=O)C(C)Sc1ncnc2nc[nH]c12 (configuration not stated)	.	.	.	.	-14
Cc1cccc(C2Sc3ccccc3N=C3c4ccccc4C(=O)C32)c1 (configuration not stated)	64	0	0.085	104*	106*
Cn1c(=O)c2c(ncn2CC(O)COc2ccccc2)n(C)c1=O (configuration not stated)	11	0	0.36	-3	23
C[C@@H]1CCCCO[C@@H](CN(C)Cc2ccc(Cl)c(Cl)c2)[C@@H](C)CN([C@H](C)CO)C(=O)c2cc(NS(=O)(=O)c3ccc(Cl)cc3)ccc2O1	55	-9	0.3	73	31
CCOC(=O)CN1C(=O)S/C(=C\c2ccccc2OCc2ccccc2F)C1=O	.	.	.	.	103*
C[C@H](CO)N1C[C@H](C)[C@H](CN(C)C(=O)Nc2ccc(F)cc2)Oc2ncc(/C=C/c3ccccc3)cc2C1=O	.	.	-0.39	.	90*
C[C@@H]1CN([C@H](C)CO)C(=O)Cc2cc(NS(=O)(=O)c3cn(C)cn3)ccc2O[C@H]1CN(C)Cc1ccc(Oc2ccccc2)cc1	-19	1	-0.2	21	24
COc1ccc(S(=O)(=O)Nc2ccc3c(c2)C(=O)N([C@H](C)CO)C[C@@H](C)[C@@H](CN(C)Cc2ccc(C(=O)Nc4ccccc4N)cc2)O3)cc1	21	0	-0.38	108*	19
CC(=O)Nc1ccc(S(=O)(=O)NC(C)C)cc1	.	.	.	.	-7
C[C@H]1CN([C@@H](C)CO)C(=O)Cc2cc(NC(=O)Nc3ccccc3)ccc2O[C@@H]1CN(C)Cc1ccc(Cl)c(Cl)c1	6	0	-0.053	31	69
CCOc1cc(C(=S)N2CCCC2)ccc1OCc1ccccc1F	.	.	.	.	0
Cc1cc[n+](Cc2ccccn2)c(N)c1	0	1	-0.038	9	-9
CCOc1ccc(NC(=S)NC(c2ccccc2)c2ccccc2)cc1	.	.	.	.	11
C=C1C(=O)O[C@@H]2/C=C(/C)CC/C=C(/C=O)C[C@@H](OC(=O)CC(C)C)C12 (some centres not stated)	.	.	-0.45	.	?
